Results taken from PubChem BioAssay (EPA / NIEHS).
Values joined by “and” are separate entries in the source; they are usually repeats but may differ in a detail not shown here. Identical values can stand only once. Inconclusive results are not listed. The source holds several records for some structures; these can differ, active in one and inactive in another. Active and inactive are the calls of the source. Rule for the calls, unless noted: active = hit-call score of the fitted dose curve at least 0.9, where 1 is the maximum; inactive = score below 0.9.

Key:
[1] = read-out: Monocyte Chemoattractant Protein-1 (MCP1), CCL2 (gene 6347); assay: BSK_LPS_MCP1: BioMAP Diversity Plus: LPS Assay for Monocyte Chemoattractant Protein-1 (MCP1) Biomarker Activity (AID 2283081); details: primary human HUVEC with PBMC; actives raise or lower the signal;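 for AC50: secreted MCP-1 protein quantified by ELISA in culture supernatant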
Procedure, shortened: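 Human umbilical vein endothelial cells co-cultured with PBMC, LPS-stimulated; secreted MCP-1 measured by ELISA 24 h after compound addition. Bidirectional curve fitting against DMSO baseline; SRB total-protein staining in parallel cultures for cytotoxicity.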

[2] = BSK_LPS_PGE2: BioMAP Diversity Plus: LPS Assay for Prostaglandin E2 (PGE2) Biomarker Activity (AID 2283082); details: primary human HUVEC with PBMC; actives raise or lower the signal;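 for AC50: secreted prostaglandin E2 measured by ELISA in LPS-stimulated co-culture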
Procedure, shortened: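 Endpoint derived from bidirectional curve fitting versus DMSO of ELISA-measured PGE2 in LPS-stimulated human primary vascular co-culture (HUVEC with PBMC) harvested at 24 h.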

[3] = read-out: Macrophage colony-stimulating factor (MCSF), CSF1 (gene 1435); assay: BSK_LPS_MCSF: BioMAP Diversity Plus: LPS Assay for Macrophage colony-stimulating factor (MCSF) Biomarker Activity (AID 2283083); details: primary human HUVEC with PBMC; actives raise or lower the signal
Procedure, shortened: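 HUVEC–PBMC co-culture, M-CSF measured by ELISA 24 h after chemical dosing. Fitted in both directions relative to DMSO as negative control; overt cytotoxicity assessed by SRB total-protein staining in parallel cultures.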

[4] = read-out: Tissue Factor, F3 (gene 2152); assay: BSK_LPS_TissueFactor: BioMAP Diversity Plus: LPS Assay for Tissue Factor Biomarker Activity (AID 2283084); details: primary human HUVEC with PBMC; actives raise or lower the signal
Procedure, shortened: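 Human umbilical vein endothelial cells co-cultured with PBMC were dosed with compound. Cell-surface CD142 was measured by ELISA 24 h later. Activity was fitted bidirectionally against DMSO, with SRB total-protein staining in parallel cultures for cytotoxicity.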

[5] = read-out: Tumor necrosis factor (Homo sapiens) (UniProt P01375); assay: BSK_LPS_TNFa: BioMAP Diversity Plus: LPS Assay for Tumour Necrosis Factor alpha (TNFa) Biomarker Activity (AID 2283085); details: primary human HUVEC with PBMC; actives raise or lower the signal
Procedure, shortened: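 Primary human vascular co-culture of HUVEC and PBMC; TNFa ELISA 24 h after treatment, analysed as increase or decrease relative to DMSO control.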

[6] = read-out: Vascular cell adhesion molecule 1 (VCAM1), VCAM1 (gene 7412); assay: BSK_LPS_VCAM1: BioMAP Diversity Plus: LPS Assay for Vascular cell adhesion molecule 1 (VCAM1) Biomarker Activity (AID 2283086); details: primary human HUVEC with PBMC; actives raise or lower the signal
Procedure, shortened: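 Primary human vascular co-culture (umbilical vein endothelium plus PBMC) stimulated with LPS received chemical; 24 h later VCAM-1 was read by ELISA. Overt cytotoxicity was assessed by sulforhodamine B staining of parallel cultures at the same time point.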

CD38, CD38 (gene 952) = assay: BSK_SAg_CD38: BioMAP Diversity Plus: SAg Assay for CD38 Biomarker Activity (AID 2283087); details: primary human HUVEC with PBMC; actives raise or lower the signal
Procedure, shortened: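 Fluorescence ELISA of cell-surface CD38 served as the read-out, with either increase or decrease fitted against DMSO controls. Cells were a human umbilical vein endothelium plus PBMC co-culture under SEB/TSST-1 stimulation, measured 24 h after dosing.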

CD40, CD40 (gene 958) = assay: BSK_SAg_CD40: BioMAP Diversity Plus: SAg Assay for CD40 Biomarker Activity (AID 2283088); details: primary human HUVEC with PBMC; actives raise or lower the signal
Procedure, shortened: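 HUVEC plus PBMC co-culture, superantigen-activated, with CD40 read by ELISA 24 h after dosing. Curves fitted in both directions against DMSO. Overt cytotoxicity checked by parallel SRB total-protein staining.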

CD69, CD69 (gene 969) = assay: BSK_SAg_CD69: BioMAP Diversity Plus: SAg Assay for CD69 Biomarker Activity (AID 2283089); details: primary human HUVEC with PBMC; actives raise or lower the signal;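 for AC50: cell surface CD69 protein quantified by ELISA with fluorescence detection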
Procedure, shortened: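 Values derive from bidirectional fitting relative to DMSO vehicle. Cells: umbilical vein endothelium plus peripheral blood mononuclear cells, treated 24 h before fluorescent ELISA for CD69.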

[7] = read-out: Monocyte Chemoattractant Protein-1 (MCP1), CCL2 (gene 6347); assay: BSK_SAg_MCP1: BioMAP Diversity Plus: SAg Assay for Monocyte Chemoattractant Protein-1 (MCP1) Biomarker Activity (AID 2283090); details: primary human HUVEC with PBMC; actives raise or lower the signal
Procedure, shortened: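 MCP-1 levels in the endothelial–PBMC SAg co-culture were quantified by ELISA at 24 h post-dosing; both increases and decreases versus DMSO scored. Cytotoxicity monitored by SRB total protein in parallel cultures.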

[8] = read-out: E-selectin (Homo sapiens) (UniProt P16581); assay: BSK_SAg_Eselectin: BioMAP Diversity Plus: SAg Assay for Eselectin Biomarker Activity (AID 2283091); details: primary human HUVEC with PBMC; actives raise or lower the signal
Procedure, shortened: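 Human umbilical vein endothelial cells co-cultured with peripheral blood mononuclear cells, SAg system. E-selectin is measured by ELISA 24 h after dosing and fitted bidirectionally against DMSO. Cytotoxicity is checked by SRB staining of parallel cultures.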

[9] = BSK_SAg_PBMCCytotoxicity: PBMC Cytotoxicity Assessment in the BioMAP Diversity Plus: SAg Assay (AID 2283093); details: primary human HUVEC with PBMC;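 note: PBMC viability measured as Alamar Blue reduction fluorescence at 546/580 nm; fitted both ways against DMSO so a hit may be loss or gain of signal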;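 for AC50: PBMC superantigen activated with SEB plus TSST-1 one hour after compound addition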
Procedure, shortened: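 HUVEC/PBMC co-culture; PBMC exposed to chemical 1 h before SEB and TSST-1 activation (20 ng/mL each), incubated 90 h, then Alamar Blue 6 h, fluorescence 546/580 nm. Bidirectional fit versus DMSO baseline.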

[10] = read-out: Interleukin-8 (IL8), CXCL8 (gene 3576); assay: BSK_SAg_IL8: BioMAP Diversity Plus: SAg Assay for Interleukin-8 (IL8) Biomarker Activity (AID 2283094); details: primary human HUVEC with PBMC; actives raise or lower the signal
Procedure, shortened: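 In this co-culture of human umbilical vein endothelium with peripheral blood mononuclear cells, IL-8 is assayed by ELISA at 24 h. DMSO serves as baseline for bidirectional curve fitting.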

[11] = BSK_SAg_Proliferation: Cell Proliferation Assessment in the BioMAP Diversity Plus: SAg Assay (AID 2283095); details: primary human HUVEC with PBMC;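 note: relative cell number as total protein by SRB absorbance in sub-confluent culture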
Procedure, shortened: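 Readout is SRB-stained protein (560 nm) in a primary human HUVEC and PBMC co-culture; sub-confluent cultures are read at 96 h. Activity is fitted bidirectionally using DMSO as baseline.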

[12] = BSK_SAg_SRB: Viability Assessment in the BioMAP Diversity Plus: SAg Assay (AID 2283096); details: primary human HUVEC with PBMC;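 note: cells read one day after compound addition; hits may be either gain or loss of signal compared with DMSO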
Procedure, shortened: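 Human umbilical vein endothelial cells co-cultured with PBMC, read 24 h after compound dosing. Total protein measured by sulforhodamine B staining (0.1% SRB after 10% TCA fixation, absorbance 560 nm); bidirectional fit versus DMSO baseline.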

[13] = read-out: Monokine induced gamma interferon (MIG), CXCL9 (gene 4283); assay: BSK_SAg_MIG: BioMAP Diversity Plus: SAg Assay for Monokine induced gamma interferon (MIG) Biomarker Activity (AID 2283092); details: primary human HUVEC with PBMC; actives raise or lower the signal
Procedure, shortened: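 Values reflect bidirectional fitting of ELISA-measured MIG against DMSO vehicle, taken 24 h after dosing of a co-culture of human umbilical vein endothelial cells and peripheral blood mononuclear cells.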

[14] = target: human CYP19A1, CYP19A1 (gene 1588) (UniProt P11511); assay: NVS_ADME_hCYP19A1: NovaScreen (NVS) CYP450-related Enzyme Activity (ADME) Assay for human CYP19A1 (AID 2283098; active = hit-call score of the fitted dose curve at least 0.9, where 1 is the maximum;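 for AC50: potency for inhibitors seen as loss of fluorescent enzyme signal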)
Sequence of human CYP19A1, CYP19A1 (gene 1588) (P11511 whole entry, looked up): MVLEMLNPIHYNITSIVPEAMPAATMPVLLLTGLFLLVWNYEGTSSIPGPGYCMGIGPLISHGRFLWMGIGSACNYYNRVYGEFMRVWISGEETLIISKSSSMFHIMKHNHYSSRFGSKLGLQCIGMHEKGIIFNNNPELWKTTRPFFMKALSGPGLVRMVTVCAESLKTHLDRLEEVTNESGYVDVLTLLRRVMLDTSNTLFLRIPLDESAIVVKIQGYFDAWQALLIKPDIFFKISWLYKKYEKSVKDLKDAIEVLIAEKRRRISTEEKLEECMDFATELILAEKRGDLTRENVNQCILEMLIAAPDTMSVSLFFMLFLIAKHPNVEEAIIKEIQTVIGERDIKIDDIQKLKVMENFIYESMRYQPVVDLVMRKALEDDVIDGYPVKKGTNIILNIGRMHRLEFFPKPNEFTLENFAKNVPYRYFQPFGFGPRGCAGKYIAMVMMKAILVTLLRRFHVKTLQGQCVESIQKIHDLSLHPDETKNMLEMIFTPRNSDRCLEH
Procedure, shortened: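 Recombinant enzyme in a cell-free format, read 0.5 h after dosing by fluorescence from a fluorogenic substrate. Loss of signal was fitted against acetonitrile as baseline. Primary screen in duplicate at 10 uM, actives then tested in concentration series.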

[15] = target: human CYP1A1, CYP1A1 (gene 1543) (UniProt P04798); assay: NVS_ADME_hCYP1A1: NovaScreen (NVS) CYP450-related Enzyme Activity (ADME) Assay for human CYP1A1 (AID 2283100; active = hit-call score of the fitted dose curve at least 0.9, where 1 is the maximum)
Sequence of human CYP1A1, CYP1A1 (gene 1543) (P04798 whole entry, looked up): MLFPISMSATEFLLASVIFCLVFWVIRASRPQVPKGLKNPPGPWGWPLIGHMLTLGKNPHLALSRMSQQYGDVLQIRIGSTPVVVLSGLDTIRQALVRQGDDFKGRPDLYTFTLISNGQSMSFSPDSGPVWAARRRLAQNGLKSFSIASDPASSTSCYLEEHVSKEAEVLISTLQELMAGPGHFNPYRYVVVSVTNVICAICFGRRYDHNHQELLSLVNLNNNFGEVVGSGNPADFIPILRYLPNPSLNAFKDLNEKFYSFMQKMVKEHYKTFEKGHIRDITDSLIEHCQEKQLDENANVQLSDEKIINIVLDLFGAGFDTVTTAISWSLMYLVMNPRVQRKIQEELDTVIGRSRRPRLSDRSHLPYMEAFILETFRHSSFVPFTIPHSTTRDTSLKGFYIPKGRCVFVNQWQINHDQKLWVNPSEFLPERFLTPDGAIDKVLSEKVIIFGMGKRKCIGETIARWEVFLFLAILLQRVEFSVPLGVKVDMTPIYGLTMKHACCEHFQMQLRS
Procedure, shortened: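 Recombinant CYP1A1 with a fluorogenic substrate, cell-free, read 1 h after dosing; acetonitrile as negative control. Single-concentration screen at 10 uM in duplicate, then concentration-response up to 20 uM for chemicals meeting ~30% inhibition threshold.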

Measured: AC50

Sequence of E-selectin (Homo sapiens) (P16581 whole entry, looked up): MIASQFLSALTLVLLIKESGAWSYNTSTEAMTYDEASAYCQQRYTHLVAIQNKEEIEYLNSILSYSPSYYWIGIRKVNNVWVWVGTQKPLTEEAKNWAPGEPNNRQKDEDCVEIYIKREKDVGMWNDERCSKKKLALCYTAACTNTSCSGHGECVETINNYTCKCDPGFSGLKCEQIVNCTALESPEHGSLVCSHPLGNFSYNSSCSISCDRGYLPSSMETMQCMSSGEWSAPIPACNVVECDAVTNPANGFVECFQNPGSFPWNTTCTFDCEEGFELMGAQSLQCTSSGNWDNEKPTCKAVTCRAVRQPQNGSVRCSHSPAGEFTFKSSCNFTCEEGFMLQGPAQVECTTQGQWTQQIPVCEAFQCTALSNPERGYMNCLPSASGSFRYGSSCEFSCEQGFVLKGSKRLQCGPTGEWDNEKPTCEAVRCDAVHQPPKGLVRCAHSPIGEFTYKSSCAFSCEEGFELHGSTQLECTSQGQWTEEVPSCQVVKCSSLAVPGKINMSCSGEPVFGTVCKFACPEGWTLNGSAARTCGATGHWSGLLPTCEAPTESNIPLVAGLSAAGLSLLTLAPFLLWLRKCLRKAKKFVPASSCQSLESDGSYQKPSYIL
Sequence of Tumor necrosis factor (Homo sapiens) (P01375 whole entry, looked up): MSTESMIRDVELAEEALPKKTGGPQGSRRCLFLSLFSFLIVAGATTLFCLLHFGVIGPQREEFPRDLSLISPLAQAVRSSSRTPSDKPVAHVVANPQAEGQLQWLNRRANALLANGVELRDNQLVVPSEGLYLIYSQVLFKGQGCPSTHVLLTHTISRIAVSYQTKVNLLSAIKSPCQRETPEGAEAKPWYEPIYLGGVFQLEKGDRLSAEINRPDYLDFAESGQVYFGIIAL

C#C[C@]1(O)CC[C@H]2[C@@H]3CCC4=CC(=O)CC[C@@H]4[C@H]3CC[C@@]21C
active: [1] 8.06 µM | [2] 20 µM | [3] 6.38 µM | [5] 4.11 µM | [6] 8.21 µM | CD38, CD38 (gene 952) 7.1 µM | CD40, CD40 (gene 958) 5.45 µM | [7] 5.76 µM | [12] 7.46 µM
inactive: [4] | CD69, CD69 (gene 969) | [8] | [9] | [10] | [11]

FC(F)(I)C(F)(F)C(F)(F)C(F)(F)C(F)(F)C(F)(F)I
active: [1] 36.5 µM [middle of 5 runs] | [2] 7.63 µM and 7.34 µM and 7.24 µM | [10] 9.66 µM and 45 µM and 41.6 µM | [12] 28.1 µM [middle of 5 runs]
inactive: [2] | [10]

NC(=O)N1C(=O)C(C(=O)c2cc(Cl)cs2)c2cc(F)c(Cl)cc21 (stereo not given)
inactive: [3] | [5] | [6] | [9] | [10]
active: [1] 5.47 µM | [2] 0.345 µM | [4] 11.1 µM | CD38, CD38 (gene 952) 24.9 µM | CD40, CD40 (gene 958) 16.4 µM | CD69, CD69 (gene 969) 20 µM | [7] 5.4 µM | [8] 8.61 µM | [11] 12.4 µM | [12] 20 µM

CC[C@H](c1ccc(O)cc1)[C@@H](CC)c1ccc(O)cc1
active: [1] 33.8 µM | [2] 38.1 µM | [3] 22.4 µM | [4] 32 µM | [5] 30.6 µM | [6] 29 µM | CD38, CD38 (gene 952) 19.1 µM | CD40, CD40 (gene 958) 20.7 µM | CD69, CD69 (gene 969) 20.6 µM | [7] 23.9 µM | [8] 17.9 µM | [13] 32.6 µM | [9] 31.1 µM | [10] 20.2 µM | [11] 19.2 µM | [12] 31.4 µM | [14] 1.77 µM

CC(C)(C)c1cccc(C(C)(C)C)c1O
not listed: [13] | [14] | [15]
inactive: all other assays above

CCOC(=O)CC(O)(CC(=O)OCC)C(=O)OCC
not listed: [14] | [15]
inactive: all other assays above

NCC(F)(F)C(F)(F)C(F)(F)C(F)(F)C(F)(F)C(F)(F)C(F)(F)F
inactive: [1] | [2] | [3] | [4] | [5] | [6] | CD38, CD38 (gene 952) | CD40, CD40 (gene 958) | CD69, CD69 (gene 969) | [7] | [8] | [9] | [10] | [11] | [12]
active: [9] 47.2 µM | [11] 43.6 µM

CCCCCCCCCCCCCCCS(=O)(=O)Oc1ccccc1
active: [9] 5.98 µM | [11] 6.39 µM
not listed: [5] | [14] | [15]
inactive: all other assays above

c1ccc2cc3c(ccc4ccccc43)cc2c1
active: [4] 0.587 µM
inactive: all other assays above

Oc1cccc(O)c1
not listed: [14] | [15]
inactive: all other assays above

CCCCC(CC)COC(=O)CCCCC(=O)OCc1ccccc1 (stereo not given)
not listed: [13] | [14] | [15]
inactive: all other assays above

OCCC(F)(F)C(F)(F)C(F)(F)C(F)(F)C(F)(F)C(F)(F)F
active: [3] 46.8 µM | [6] 48.9 µM | CD38, CD38 (gene 952) 50.4 µM | CD40, CD40 (gene 958) 56.3 µM | CD69, CD69 (gene 969) 51.3 µM | [8] 54.9 µM | [9] 47.7 µM and 55.7 µM | [10] 46.1 µM | [11] 49.8 µM and 50.9 µM | [12] 53.1 µM
inactive: [1] | [2] | [3] | [4] | [6] | CD38, CD38 (gene 952) | CD40, CD40 (gene 958) | CD69, CD69 (gene 969) | [7] | [8] | [9] | [10] | [11] | [12]

O=C(O)c1ccccc1C(c1ccc(O)cc1)c1ccc(O)cc1
not listed: [13] | [15]
inactive: all other assays above
